# FBPA Giardia inh: qHTS Assay for Inhibitors of Fructose-1,6-bisphosphate Aldolase from Giardia Lamblia. 290,000 tested, 0.71% active. purified Giardia FBPA. AID 2451, 2010. Potency, µM (top dose mostly 59.6 µM), without a hit: at the top dose activity, negative = inhibition, actives largely listed as inhibitors; further: nearly all actives have a fitted effect of over 55% in size
# Target sequence (A8B2U2 whole entry, looked up): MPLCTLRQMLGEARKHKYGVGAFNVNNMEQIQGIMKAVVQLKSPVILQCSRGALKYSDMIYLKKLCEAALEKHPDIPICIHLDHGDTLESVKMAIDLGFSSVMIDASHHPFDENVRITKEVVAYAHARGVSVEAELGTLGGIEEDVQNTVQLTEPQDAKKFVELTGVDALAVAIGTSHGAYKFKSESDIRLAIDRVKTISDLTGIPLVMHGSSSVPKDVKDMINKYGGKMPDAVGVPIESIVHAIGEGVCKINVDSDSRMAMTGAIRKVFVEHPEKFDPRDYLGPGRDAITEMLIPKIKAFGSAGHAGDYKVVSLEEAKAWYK
#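 Giardia FBPA (40 nM reagent) was preincubated 10 min at RT with compound (up to 57.5 uM final), then substrate plus GAPDH/TPI/NAD/arsenate coupling system with diaphorase/resazurin was added; resorufin fluorescence (525/598 nm) was read after 20 min.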
# RE007 growth inh: qHTS Assay for Inhibitors of the HIV-1 protein Vpr. AID 651644, 2012. Potency, µM (titrated, usually from 92.2 µM), for the others: top-dose activity change, negative = less growth, most hits filed as inhibitors. S. pombe RE007 Vpr strain, BacTiter-Glo ATP luminescence, 24 h. 360,000 tested, 0.21% active; active means well fitted falling curve with a large enough effect; inconclusive means small, poorly fitted or top-dose-only effect; inactive means no such curve, though single readings can be large or run the other way; further: nearly all actives have a fitted effect of over 50% in size
#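 Fission yeast strain RE007, carrying one chromosomally integrated HIV-1 vpr copy, was seeded at OD 0.01 in PMG+AL medium with 23 nL pinned compound. After 24 h at 30 °C and 99% humidity, viability was read by BacTiter-Glo luminescence.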
# Sm TGR inh: qHTS Assay for the Inhibitors of Schistosoma Mansoni Peroxiredoxins; purified TGR, DTNB reduction, TNB absorbance 405 nm; Potency, µM (doses to about 114 µM), for the others: at the highest dose activity change, negative = inhibition, hits mostly inhibitors; Schistosoma mansoni thioredoxin glutathione reductase (TGR), Q962Y6; AID 485364, 2010; 360,000 tested, 3% active; further: nearly all actives have a fitted effect of over 60% in size
#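 Kinetic colorimetric format: TGR-catalysed, NADPH-driven DTNB reduction monitored via TNB absorbance. Enzyme dispensed at 20 nM; compound exposure 15 min at room temperature before reaction start.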
# AmpC inh detg: qHTS Inhibitors of AmpC Beta-Lactamase (assay with detergent); AmpC hydrolysis of nitrocefin, absorbance 480 nm, 0.01% Triton; Potency, µM (top dose mostly 114 µM), without a hit: at the top dose activity change, negative = inhibition, hits mostly inhibitors; 370,000 tested, 0.041% active;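 further: 0% = no-compound wells and -100% = no-enzyme wells; nearly all actives have a fitted effect of over 25% in size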
# Target sequence (P00811 whole entry, looked up): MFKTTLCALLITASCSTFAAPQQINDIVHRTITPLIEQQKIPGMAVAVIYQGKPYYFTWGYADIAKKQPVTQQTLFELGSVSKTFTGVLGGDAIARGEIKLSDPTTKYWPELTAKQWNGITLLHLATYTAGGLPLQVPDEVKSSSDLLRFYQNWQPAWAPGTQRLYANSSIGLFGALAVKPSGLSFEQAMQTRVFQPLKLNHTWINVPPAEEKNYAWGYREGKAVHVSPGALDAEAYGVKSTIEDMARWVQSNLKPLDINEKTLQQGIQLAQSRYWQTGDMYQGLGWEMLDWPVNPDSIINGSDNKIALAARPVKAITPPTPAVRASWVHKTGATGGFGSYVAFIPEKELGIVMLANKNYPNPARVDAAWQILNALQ
#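 AmpC (5.3 nM in the dispensed reagent) in 20 mM phosphate pH 7.0 with 0.01% (detergent screen) or 0.0001% Triton X-100 was preincubated with compounds for 15 min at room temperature. Nitrocefin was then added from an 800 uM solution, and hydrolysis was followed at 480 nm.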
# AmpC no deterg: qHTS Inhibitors of AmpC Beta-Lactamase (assay without detergent) | P00811 | AmpC nitrocefin hydrolysis, absorbance 480 nm, 0.0001% Triton | Potency, µM (top dose mostly 57.1 µM), for inactives: at the highest dose activity change, negative = inhibition, actives largely listed as inhibitors | 330,000 tested, 0.52% active;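 further: plate controls were no compound for no effect and no enzyme for full effect; nearly all actives have a fitted effect of over 20% in size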
#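 AmpC (5.3 nM in the dispensed reagent) in 20 mM phosphate pH 7.0 with 0.01% (detergent screen) or 0.0001% Triton X-100 was preincubated with compounds for 15 min at room temperature. Nitrocefin was then added from an 800 uM solution, and hydrolysis was followed at 480 nm.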
# * marks the source's active call; other numbers are inactive results; ? = inconclusive; . = no result given. Hits are enriched below; roughly 3.4% of the tested compounds scored in any of these assays. Unless noted, the call rests on the fitted dose curve; in most records, active means well fitted curve in the direction sought with a large enough effect; inconclusive means small, poorly fitted or top-dose-only effect, or another doubt; inactive means no such curve, though single readings can be large; an effect the other way counts as inactive or inconclusive. Unless noted, on the % scale 0 is the no-effect control and ±100 the full control effect; potency means the concentration at half of the fitted maximal effect.
SMILES,FBPA Giardia inh,RE007 growth inh,Sm TGR inh,AmpC inh detg,AmpC no deterg
O=C(COC(=O)Cn1cnc2ccccc21)Nc1ccccc1C(F)(F)F,.,2%,.,.,-17%
COC(C(=O)N1CCC(n2nccc2NC(=O)C2CC2)CC1)c1ccccc1 (centres undefined),.,3%,-2%,2%,-4%
O=C1C=Cc2ccccc2C1=O,3.5µM*,.,11µM*,0%,?
COc1cc(CN2CCCC(CO)(Cc3cccc(Cl)c3)C2)cc(OC)c1O (centres undefined),-27%,6%,28µM*,-8%,26%
Cc1cc(NCc2ccccn2)n2ncc(-c3ccccc3)c2n1,-10%,?,14%,?,25%
Cc1ccc(N(Cc2cc3ccc(C)cc3[nH]c2=O)C(=O)c2ccco2)cc1,1%,2%,2.2µM*,-10%,-28%
Cc1ccc(NC(=O)C2CCCC2)cc1S(=O)(=O)N1CCOCC1,.,-6%,0%,7%,-19%
CC(CNC(=O)CN(C)CC(=O)Nc1ccccc1Br)c1ccccc1 (centres undefined),.,10%,-8%,-10%,64%
COC(=O)C1=C(C)OC(N)=C(C#N)C1c1ccco1 (centres undefined),-5%,7%,-29%,1%,-7%
C#CCOCCOCCOCCNc1nc(N2CCN(C(=O)[C@H](Cc3ccc(O)cc3)n3cc([C@@H](N)CC(C)C)nn3)CC2)nc(N2CCN(C(=O)[C@H](Cc3ccc(O)cc3)n3cc([C@@H](N)CC(C)C)nn3)CC2)n1,-9%,.,18µM*,-8%,172%
O=C1C=CC(=O)N1c1ccc(O)cc1,-27%,6.3µM*,0.89µM*,2%,-12%
COc1cc(/C=C\C(=O)Nc2cc(=O)n(C)c(=O)n2C)cc(OC)c1OC,3%,0%,3%,-7%,18%
O=S(=O)(Nc1nc2ccccc2s1)c1ccc(Br)s1,16%,15%,-8%,?,32µM*
Fc1cccc(Cl)c1C1Nc2cccc3cccc(c23)N1,-8%,-13%,?,2%,-31%
Cc1cc(C(=O)N/N=C/c2ccc(Br)o2)n[nH]1,-3%,11%,-33%,-12%,-9%
Nc1nnc(SCC(=O)c2ccco2)s1,-7%,0%,-10%,-6%,-19%
OC(C#Cc1ccccc1)(c1ccccc1)c1ccccc1,.,4%,.,.,.
COc1ccc(C)cc1NC(=O)CSc1nc(=O)n(Cc2ccco2)c2c1CCC2,.,.,35µM*,0%,.
COc1ccc(-n2cccc2/C=C/[N+](=O)[O-])cc1,-21%,?,25µM*,-12%,-16%
O=C(O)c1ccc(S(=O)(=O)Nc2ccc3c(c2)OCCO3)cc1,16%,10%,32µM*,2%,-16%
O=C(NC(=S)Nc1cccc2ncccc12)c1cccs1,?,-27%,4µM*,-1%,-12%
Cc1cc(C)c2c(=O)n(CC(=O)N3CCC(N4CCCCC4)CC3)sc2n1,-13%,?,-28%,56µM*,20µM*
COc1cccc(-c2nnc(SCc3ccc(C#N)cc3)n2Cc2ccco2)c1,6%,15%,40µM*,-15%,-3%
O=C(N/N=C\c1ccc(-c2ccccc2[N+](=O)[O-])o1)C1COc2ccccc2O1 (centres undefined),?,.,-5%,0%,-19%
COc1ccc(C(=O)Nc2c(N)nc(SCC(=O)NCC3CCCO3)[nH]c2=O)cc1 (centres undefined),.,-3%,3%,-4%,-9%
SMILES,FBPA Giardia inh,RE007 growth inh,Sm TGR inh,AmpC inh detg,AmpC no deterg
Cc1ccc(/C=C/C(=O)N2CC(C)CC(C)C2)o1 (centres undefined),-7%,?,2.8µM*,-10%,-2%
CN(C)/N=C/c1ccc(Sc2ccc([N+](=O)[O-])cc2[N+](=O)[O-])o1,-9%,-16%,28µM*,-16%,-17%
COCCN1C(=O)c2ccc(C(=O)NCc3ccco3)cc2C1=O,.,-2%,-12%,8%,-6%
CCOC(=O)C1=C(CS(=O)(=O)c2ccccc2)NC(=O)NC1c1ccccc1OCC (centres undefined),-12%,-2%,25µM*,0%,-6%
CC(NC(=S)Nc1ccc([N+](=O)[O-])cc1)c1ccncc1 (centres undefined),1%,-11%,45µM*,0%,-38%
CN(Cc1ccccc1)C(=O)c1ccc(Nc2nc(CN)cs2)nc1,.,5%,.,.,.
CCOc1cc(/C=C(\C#N)C(=O)Nc2ccccn2)ccc1O,?,-7%,18µM*,?,-15%
O=C(Nc1nc(-c2ccccc2)cs1)Nc1ccc(F)cc1F,-1%,-25%,53%,-2%,20µM*
O=C(Nc1nc(-c2ccccn2)cs1)c1ccc(-c2ccccc2F)o1,.,-22%,25µM*,-3%,37%
Cc1ccc(N2C(=O)C3C4C=CC(CNC(=S)Nc5ccc(Cl)cc5)(O4)C3C2=O)cc1 (centres undefined),0%,22µM*,7.1µM*,0%,-39%
CC1CCc2nn(CC(=O)NCCCN3CCCC3=O)cc2C1 (centres undefined),1%,3%,-24%,-6%,-10%
Brc1ccc(-c2noc(C3CCCCC3)n2)cc1,3%,-7%,13%,2%,-20%
CC(C)CC1Nc2ccc(C(=O)NCCCN3CCOCC3)cc2NC1=O (centres undefined),-5%,-7%,-2%,-6%,50%
CCOc1ccc(CNC(=O)CSc2c3c(nc4cc(Cl)ccc24)CCCC3)cc1,.,.,19%,4%,.
CSc1nc(-c2ccco2)nn1C(=O)c1ccc(C)cc1,-14%,-7%,?,?,-17%
O=C(Cn1c(=O)oc2ccccc21)N1CCN(S(=O)(=O)c2ccccc2)CC1,.,-4%,2%,0%,-16%
C#CCOCCOCCOCCNc1nc(N2CCN(C(=O)[C@H]([C@@H](C)CC)n3cc([C@@H](N)Cc4ccc(O)cc4)nn3)CC2)nc(N2CCN(C(=O)[C@H](CCCCN)n3cc([C@@H](N)CC(C)C)nn3)CC2)n1,-6%,.,13µM*,6%,213%
FC(F)(F)c1cc(-c2ccco2)nc(NCc2cccnc2)n1,2%,3%,45µM*,3%,46%
Cc1ncc(CO)c2c1Oc1nc(-c3ccccc3)nc(SCC(=O)N(C)c3ccccc3)c1C2,.,.,-21%,-5%,78%
COc1ccc2c(c1)c1ncn(Cc3ccc(F)cc3)c(=O)c1n2C,-1%,1%,0%,-6%,101%
O=C(CSc1nc2c(c(=O)[nH]1)CCC2)Nc1ccccc1F,.,.,-4%,14%,.
COc1ccc(N2C(=O)C3C4C=CC(C5CC45)C3C2=O)c([N+](=O)[O-])c1 (centres undefined),-1%,-22%,-27%,-7%,-26%
COc1ccc2c(c1)CCc1c(C(=O)NCc3cccnc3)noc1-2,?,2%,28µM*,-1%,2%
O=C(O)C1CSCN1S(=O)(=O)c1cccc2nsnc12 (centres undefined),-10%,1%,45µM*,-2%,-4%
COc1ccc(S(=O)(=O)NNC(=S)NCCc2ccccc2)c(OC)c1,.,-9%,5.6µM*,7%,-21%
COc1ccc([N+](=O)[O-])cc1NC(=O)CCN1CCN(CCO)CC1,0%,8%,-2%,-8%,-15%
C=CCNC(=O)c1cc(-c2ccccc2)sc1N,.,-9%,.,.,.
COc1ccccc1NS(=O)(=O)c1cc(C(=O)N2CCN(C/C=C/c3ccccc3)CC2)ccc1C,.,3%,35µM*,6%,-11%

# Screening data: PubChem, National Center for Advancing Translational Sciences (NCATS)
